# Measurements as given in ChEMBL document CHEMBL3988442, “University of Dundee, Small-Polar-MMV Screening Library” (2021).
# Among all 48,000 compounds or so, about 13,000 (27%) showed an effect of 50% or more. The list shows a part of the results.
# Test system: Wolbachia pipientis
# Experiment: Anti-Wolbachia Cell-Based Screen
# Format: functional
# Parameters: scale not given: in the data most compounds retested in dose-response had high values
# Conditions: 5 µM
row,Structure (SMILES),Percent Effect [%]
1,CN(C)C(=O)N1CC2(CCN(S(C)(=O)=O)CC2)c2ccccc21,1.836
2,CC(C)(C)CC(=O)Nc1ccccc1SCC(N)=O,103.7
3,CCc1cc(N[C@@H]2C[C@H]3CC[C@@H]2C3)n2nccc2n1,3.761
4,Cc1csc(C(=O)N2CCC3(CC(N(C)c4ccncn4)C3)C2)c1 (stereo unspecified),119.5
5,O=C(O)C(F)(F)F.c1cc(CNCC2Cn3nncc3CO2)co1 (stereo unspecified),-8.195
6,CCc1nnsc1C(=O)N1CCCN(Cc2nccn2C)CC1,-3.239
7,Cc1c(S(=O)(=O)N2CCCC2c2nnc(-c3ccsc3)o2)cnn1C (stereo unspecified),130.9
8,O=C(O)C(F)(F)F.O=C(O)C(F)(F)F.O=C(O)c1c(-c2ccncc2)ncc2c1CCN(CC1CCOC1)C2 (stereo unspecified),92.6
9,COc1ccc(-n2ccc(C(=O)NCCN3CCCCC3)n2)cc1,102.6
10,Cc1noc(CN(C)C(=O)CCn2cnc3ccccc32)n1,-9.657
11,CC(CCc1ccco1)NC(=O)Nc1cc(C(F)(F)F)c[nH]c1=O (stereo unspecified),-5.295
12,CN(Cc1ccc(C2CC(=O)Nc3cc4[nH]ncc4cc32)o1)S(C)(=O)=O (stereo unspecified),6.583
13,O=C(O)[C@]12CCCN(Cc3nccs3)[C@@H]1CCN(c1cnccn1)C2,6.87
14,Cc1cnn(CC2CCCCN2C(=O)c2ccccc2-n2cccn2)c1 (stereo unspecified),109.2
15,CCN1CCN(C[C@@H]2CN(c3ncccc3C(F)(F)F)C[C@@H]2CO)CC1,-2.806
16,COc1ccc(C(=O)N2CC[C@H](CO)[C@H](O)C2)c(C)c1,-8.532
17,CCC1CCCCCN1C(=O)c1coc(S(=O)(=O)N(C)C)c1 (stereo unspecified),15.41
18,Cc1oc(C(=O)Nc2cccc(Cl)c2C)cc1S(N)(=O)=O,64.05
19,CN(C)C1CN(C(=O)Nc2cccc(OC(F)F)c2)C1,-11.25
20,CC(C)c1nnc(CN2C(=O)OC[C@@H]2C(C)C)o1,-6.188
21,Cn1ccnc1CN1CC[C@@H](NS(C)(=O)=O)[C@@H]1Cc1ccccc1.O=C(O)C(F)(F)F,9.127
22,CCC(NS(C)(=O)=O)c1ccccc1OC (stereo unspecified),-5.645

row,Structure (SMILES),Percent Effect [%]
1,CCc1cnc(CN(C(C)=O)C2CCN(CC3(O)CCCCC3)C2)o1 (stereo unspecified),86.51
2,Cc1nc(CNC(C(=O)N2CCOCC2)C(C)C)no1 (stereo unspecified),-7.712
3,O=C(NC1CCCC1)[C@@H]1C[C@@H]2CCN(Cc3ccoc3)C[C@H]2O1.O=C(O)C(F)(F)F,111.5
4,O=C(c1cc(-n2cccn2)ccn1)N1CCOc2ccncc21,-0.9385
5,CC(C)(C)NC(=O)N1CCN2C(=O)OCC2C1 (stereo unspecified),-12.64
6,CS(=O)(=O)CCCN1CCSCC1c1ccc(Cl)cc1 (stereo unspecified),-3.255
7,COCCC(=O)N1Cc2cnc(Cc3ccc(OC)cc3)nc2C1,-12.22
8,COCC1c2nnn(C)c2CCN1C(=O)COc1ccccc1OC (stereo unspecified),111.7
9,CCS(=O)(=O)c1ccc2oc([C@H]3CCN(Cc4ccncc4)C3)nc2c1,-3.63
10,CCNc1ncc(C(=O)NC2COC3(CCCC3)C2)cn1 (stereo unspecified),-5.692
11,Cc1ccccc1N1CCN(c2cc(N(C)C)ncn2)C(C)C1 (stereo unspecified),2.423
12,Cc1noc(C)c1CN(C)C(=O)NC(C)Cc1ccco1 (stereo unspecified),8.322
13,N#Cc1cccc(N2CCC(CO)(CCc3ccccc3)CC2)n1,-13.62
14,Cc1nc(NC(=O)N(C)Cc2ccoc2)nn1C,-1.976
15,Cc1ccccc1CN1CCC[C@H]1c1nc(-c2cncnc2N)no1,-17.12
16,COc1ccccc1N1CCN(C(=O)CSCC2CC2)C(C)C1 (stereo unspecified),12.11
17,CCn1ccnc1CN1CCC(Oc2cccc(F)c2)(C(=O)O)CC1,-6.452
18,CN(CCC(F)(F)F)C(=O)[C@H]1CSCN1C(=O)OC(C)(C)C,-7.919
19,CCC(C)NS(=O)(=O)Cc1cccc(NC(=O)C2=CCCC2)c1 (stereo unspecified),-11.93
20,CC(C)(C)NCC(=O)N1CCCC(n2ccnc2)C1 (stereo unspecified),-1.533
21,CS(=O)(=O)NCc1noc2c1CN(C(=O)c1ccsc1)CC2,8.076
22,COCC1CC2(CCN(C(=O)c3ccc(C)nc3)CC2)CO1.O=C(O)C(F)(F)F (stereo unspecified),-3.949

row,Structure (SMILES),Percent Effect [%]
1,COCc1nc2ncc3c(=O)n(-c4ccc(OC)cc4)ccc3n2n1,103.2
2,CCN(Cc1nc(COC)no1)C[C@]1(O)CCCN2CCCC[C@@H]21,-7.865
3,Cc1cc(C)c(C(=O)N2CCOC(c3cccs3)C2)c(=O)[nH]1 (stereo unspecified),-5.418
4,Cc1cccc(CNC[C@H]2COCc3nc4cccnc4n32)n1,-11.24
5,Cn1cccc1C(=O)N1CCC(c2nnc(Cn3ccnc3)n2C)CC1,89.43
6,Cn1cnnc1CNC(=O)c1ccc(Br)cc1O,-16.68
7,CCc1ncncc1C(=O)NCCNS(=O)(=O)c1ccc(C)cc1,8.343
8,Cn1ncc2c1C(COCC1CC1)CN(C(=O)c1ccoc1)C2 (stereo unspecified),107.9
9,O=C(NCc1ccc2nonc2c1)C1CCN(C(=O)C2CCC2)CC1,6.946
10,CNS(=O)(=O)CCn1cc(-c2ccc(OC)c(OC)c2)nn1,-29.27
11,CC(c1ccncn1)N(C)S(=O)(=O)NCc1ccccc1 (stereo unspecified),110.9
12,CCC[C@@H]1CN(Cc2c[nH]c(CC3CCCC3)n2)C[C@H]1C(=O)O,-10.74
13,COC(=O)c1ccc(CN2CCN(Cc3nc(C)no3)CC2)s1,97.03
14,Cc1cccc(-c2nc(C)nn2CC(=O)N(C)C2CC2)c1,-1.032
15,COc1ccc(C)c2c1N(C(=O)c1cnc3onc(C)c3c1)CCC2,2.409
16,Cn1cccc1C(=O)NCc1cn2c(n1)CN(Cc1cccnc1)CC2.O=C(O)C(F)(F)F.O=C(O)C(F)(F)F,-5.868
17,CCC(CC)c1cc(C(=O)N2CCN(C(C)C(N)=O)CC2)on1 (stereo unspecified),-12.57
18,CC(C)c1cnc(CN2C(=O)CC3(CCSC3)C2=O)o1 (stereo unspecified),17.31
19,Cc1n[nH]c(C)c1CCc1nc(C2CC2)n[nH]1,-13.82
20,c1cnnc(N2CCCC(NCc3nnc(-c4ccco4)o3)C2)c1 (stereo unspecified),5.713
21,O=C(O)C(F)(F)F.c1ccc(-c2ccc3nc(C4CCN(CC5CC5)CC4)nn3c2)cc1,21.53
22,NC(=O)C1CCN(C(=O)c2ccn(-c3ccc(F)cc3)n2)C1 (stereo unspecified),-7.383

row,Structure (SMILES),Percent Effect [%]
1,COCCN(CC1CCCN(C2Cc3ccccc3C2)C1)C(=O)CO (stereo unspecified),-6.477
2,CN(C)c1nccc(CNC(=O)NC(C)(C)C)n1,-4.369
3,Cc1cncc(C(=O)N[C@@H]2CC[C@@H](N3CCOCC3)[C@@H]2O)c1,120
4,CN(Cc1noc2c1CCCC2)C(=O)CN1C(=O)COc2ccccc21,-4.066
5,O=C(NCCN1CCCC(CO)C1)c1ccc2sccc2c1 (stereo unspecified),0.9044
6,O=S(=O)(C1CC1)N1CCc2ncnc(N3CCOCC3)c2CC1,100.4
7,CN(C)c1ccc(CC2CCN(c3cnccn3)CC2)nn1,90.64
8,CC(=O)c1cc(CC(=O)NCc2c(F)cccc2F)cs1,-9.682
9,Cc1cnn(-c2ccc(C(=O)N3CCN(C)CC3C)cc2)c1 (stereo unspecified),-5.131
10,FC(F)(F)COCCN1CCN(c2ccc3nncn3n2)CC1,-1.16
11,Cn1ccc2c(C(=O)N3CCC4(CCOC4)C3)cccc21 (stereo unspecified),-11.85
12,CC(=O)c1c(F)cccc1NC1CCN(C(=O)C2CCCCC2)CC1,1.543
13,COCCN(Cc1nc2c(cnn2C)c(=O)[nH]1)C(C)c1ccccc1 (stereo unspecified),98.63
14,COc1cc(-c2nccn2C(C)CCn2cccn2)cc2c1OCO2 (stereo unspecified),-13.68
15,COC(=O)[C@H](C)NC(=O)Cc1c(C)nc2c(c1C)c(=O)[nH]n2C,-6.613
16,Cc1noc(CN(C)Cc2cnc(N3CCOCC3)nc2)n1,-9.212
17,Cc1ncc2c(n1)CN(Cc1nnc(-c3occc3C)o1)CC2,2.201
18,CC(C)CN(CC(O)c1ccccc1)C(=O)NC(C)C (stereo unspecified),126.3
19,Cc1ccc(CC(=O)N2C[C@@H](CN(C)C)[C@@H](CO)C2)cc1C,-3.019
20,CN1CCO[C@H]2CN(S(=O)(=O)c3ccc(C#N)cc3)C[C@H]21.O=C(O)C(F)(F)F,-17.08
21,FC(F)c1nnc2ccc(N3CCC4(CCCCC4)C3)nn12,-13.07
22,CCc1n[nH]c(C2CN(CCc3cccs3)CCO2)n1 (stereo unspecified),2.973

row,Structure (SMILES),Percent Effect [%]
1,O=C(COc1coc(CN2CCCC2)cc1=O)NCc1ccccc1Cl,13.29
2,O=C(O)C(F)(F)F.O=C(O)C(F)(F)F.c1cnc(N2CCC3(CCN(CC4CC4)CC3)CC2)nc1,-4.913
3,COC(=O)c1ccc(S(=O)(=O)N(C)CC(N)=O)c(Cl)c1,-3.285
4,Cc1ccccc1-c1csc2c(=O)[nH]c(N3CCCC(C(=O)O)C3)nc12 (stereo unspecified),12.14
5,CC(C)N(C)C(=O)C1CCN(Cc2cc3c(cc2O)CCC3)CC1,3.726
6,COCCN1C(=O)CCC12CCCN(c1ncc(F)cn1)CC2 (stereo unspecified),-9.893
7,Cc1cc(-c2cnc(NC3CCCC3)nc2-c2ccoc2C)on1,-4.074
8,CN(C)c1nc2c(c(=O)[nH]1)CCN(C(=O)c1cccc3nccnc13)C2,3.463
9,c1ccc(-c2nnc([C@H]3CCN(C4CCC4)C3)o2)cc1,-5.137
10,O=C(O)C(F)(F)F.O=C(c1ccncc1)N1CCC2(CCCN(c3ncc(F)cn3)C2)C1 (stereo unspecified),105.7
11,CCCSc1ncc(Cl)c(C(=O)NC(CCSC)C(=O)O)n1 (stereo unspecified),125.3
12,Cc1ccc(C(=O)NCC(O)c2cnn(C)c2)c(Br)c1 (stereo unspecified),99.45
13,CN(C)C(=O)CNC(=O)c1nc2c(s1)CCCN2Cc1ccccc1,-13.23
14,CN(C)CCN1CC2(CCN(C(=O)c3cnccn3)CC2)OC1=O,-7.77
15,CNC(=O)N1C[C@H]2CC[C@@]3(N=C(c4ccccc4)NC3=O)[C@H]2C1,-7.438
16,CCOC(=O)N1CCN(C(=O)c2sc(-c3ccc(F)cc3)nc2C)CC1,5.729
17,Cc1nn2cccnc2c1C(=O)N1CCCC(Nc2ccccc2)C1 (stereo unspecified),-8.048
18,Cc1csc(CN2CCn3c(COc4cccnc4)cnc3C2C)n1.O=C(O)C(F)(F)F.O=C(O)C(F)(F)F (stereo unspecified),106.1
